{"source": "PubChem BioAssay (NCI)", "note": "The panel holds about 83,000 compounds, 20% with a hit somewhere; the sample as a whole holds those more often.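 Growth was measured after 48 h exposure to one concentration of compound in 96-well plates. Values under 10 count as active.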 A number with no mark means an inactive call. The source made the active and inactive calls."}
{"tested_on": "NCI-H460 lung", "assay": "NCI-60 one-dose screen, 48 h (100 = growth as untreated, 0 = no growth, -100 = all killed)", "conditions": "10 µM"}
{"smiles": "O=C(NO)c1ccc(Cn2ccc3c(Nc4ccccc4)ncnc32)cc1", "growth": "13.1%"}
{"smiles": "N#Cc1ccc(-c2nn(-c3ccc(C(=O)O)cc3)cc2CNc2cccc(Br)c2)cc1", "growth": "37.8%"}
{"smiles": "O=C(c1ccc(Cl)cc1)C1[C@H](c2ccccc2Br)[C@@H](c2ccccc2)NC12C(=O)Nc1ccccc12", "note": "(stereo partly drawn)", "growth": "0.679% (active)"}
{"smiles": "CC1(C)CC[C@]2(C(=O)Nc3ccccc3)CC[C@]3(C)C(=CC[C@@H]4[C@@]5(C)CC[C@H](N)C(C)(C)[C@@H]5CC[C@]43C)[C@H]2C1", "growth": "-30.2% (active)"}
{"smiles": "CC(=C(c1ccc(OCCCN(C)C)cc1)c1ccc(OCCCN(C)C)cc1)c1ccccc1", "growth": "3.15% (active)"}
{"smiles": "Cc1ccc(/C=C/C(=O)c2ccc(S(=O)(=O)NCCNc3nc(Nc4ccc(F)cc4)nc(N(C)C)n3)cc2)cc1", "growth": "0.319% (active)"}
{"smiles": "COc1ccc(C(=O)Nc2sc3c(c2C#N)CCC(=O)C3)cc1C(F)(F)F", "growth": "0.213% (active)"}
{"smiles": "COc1ccc2nc(Cl)c(-c3cc(-c4ccccc4)nc(=S)[nH]3)cc2c1", "growth": "90.4%"}
{"smiles": "Cc1ccc(-c2cc(C(=O)N=Nc3c(O)[nH]c4ccccc34)c3ccccc3n2)cc1", "growth": "-35.8% (active)"}
{"smiles": "C#Cc1ccc(S(=O)(=O)Nc2cccc(-c3csc(NC(C)=O)n3)c2)cc1", "growth": "76.7%"}
{"smiles": "CC(C)C1=C[C@@]23CC[C@@H]4[C@](C)(CCC[C@]4(C)C(=O)NCc4ccccc4)[C@H]2C[C@@H]1[C@H]1C(=O)CCC(=O)[C@H]13", "growth": "84.5%"}
{"smiles": "COc1ccc(C(=O)NC(=S)N2CCN(c3ncnc4c3cnn4-c3ccccc3)CC2)cc1", "growth": "55.8%"}
{"smiles": "C[C@H]1[C@H](C)CC[C@]2(COC(=O)CCC(=O)NCC#CCN3CCNCC3)CC[C@]3(C)C(=CC[C@@H]4[C@@]5(C)CCCNC(C)(C)[C@@H]5CC[C@]43C)[C@H]12", "growth": "9.64% (active)"}
{"smiles": "CC[C@@]1(O)C(=O)OCc2c1cc1n(c2=O)Cc2c-1nc1cc(F)c(C)c3c1c2[C@@H](N)CC3", "growth": "-4.63% (active)"}
{"smiles": "Cc1cccc2cc(-c3cc(-c4ccccc4)nc(=S)[nH]3)c(Cl)nc12", "growth": "101%"}
{"smiles": "Cc1ccc(CNC(=O)Cc2ccc3c(c2)CN(C2CCC(=O)NC2=O)C3=O)cc1", "note": "(stereo not drawn)", "growth": "95%"}
{"smiles": "CONC[C@]1(C)C=C2C(=O)[C@](C)(O)C3(CC3)C(C)=C2[C@H]1O", "growth": "-24.4% (active)"}
{"smiles": "CC1(C)CC[C@]2(C(=O)N3CCOCC3)CC[C@]3(C)C(=CC[C@@H]4[C@@]5(C)CC[C@H](NCO)C(C)(C)[C@@H]5CC[C@]43C)[C@H]2C1", "growth": "-92.7% (active)"}
{"smiles": "NS(=O)(=O)c1ccc(N=Nc2c(O)n(CC(=O)Nc3ccccc3Br)c3ccccc23)cc1", "growth": "26.4%"}
{"smiles": "CNC(=O)c1cccc(N2CCc3c2ccc(NC(=O)Nc2ccc(N4CCN(C)CC4)c(C(F)(F)F)c2)c3F)c1", "growth": "-81% (active)"}
{"smiles": "O=C(NCCCCC(c1ccc(F)cc1)c1ccc(F)cc1)NCCCc1cccnc1", "growth": "28.8%"}
{"smiles": "CC(=O)Nc1ccc(-c2cn(-c3cccc(C(=O)Nc4ccc(Cl)c(C(F)(F)F)c4)c3)nn2)cn1", "growth": "-73.3% (active)"}
{"smiles": "CCCS(=O)(=O)c1oc(-c2ccc(F)cc2)nc1S(=O)(=O)c1ccc(F)cc1", "growth": "61.7%"}
{"smiles": "O=C(Cn1nc(-c2ccccc2)ccc1=O)NN1C(=O)c2ccccc2C1=O", "growth": "99.7%"}
{"smiles": "CC(=O)NCC1=C(C)C=C2C(=O)[C@](C)(O)C3(CC3)C(C)=C21", "growth": "4.33% (active)"}
{"smiles": "CCN1CCN(Cc2ccc(C(=O)Nc3cccc(-c4cn(-c5ccc6oc(=O)ccc6c5)nn4)c3)cc2C(F)(F)F)CC1", "growth": "-100% (active)"}
{"smiles": "CCOP(=O)(OCC)O[C@H]1CCC(=O)[C@@H]2[C@H]1[C@H]1C[C@@H]3[C@@]4(C)CCCC(C)(C(=O)OC)[C@@H]4CC[C@@]23C=C1C(C)C", "note": "(stereo partly drawn)", "growth": "66.4%"}
{"smiles": "O=C1Nc2ccc(F)cc2/C1=C/c1cccc(OCc2ccccn2)c1", "growth": "36.5%"}
{"smiles": "CC1=N/C(=C\\c2ccc(N(C)C)cc2)C(=O)N1CCc1ccc(S(N)(=O)=O)cc1", "growth": "107%"}
{"smiles": "O=C(Nc1ccc(I)cc1F)c1cc(-c2ccc(F)cc2F)ccc1O", "growth": "2% (active)"}
{"smiles": "C/C(=N\\NC(N)=S)c1ccc(Nc2nc(SC(C)C)nc(-c3ccccc3)c2C#N)cc1", "growth": "41.7%"}
{"smiles": "COc1ccc2c(c1)N=C(C(=O)O)/C2=C/c1sc(Nc2ccc(O)cc2)nc1O", "growth": "82.3%"}
{"smiles": "COc1cc(-c2nc3cc(Cl)c(Cl)cc3[nH]2)ccc1OCc1nnc(-c2ccc(Br)cc2)o1", "growth": "22.9%"}
